Test results reported in PubChem BioAssay AID588413 (Sanford-Burnham Center for Chemical Genomics, 2011).
The whole screen tested about 340,000 compounds, of which about 2,500 (0.74%) were called active. The sample as a whole holds a higher share of actives than the screen did. A number with no mark means an inactive call.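 How the source made its calls: active means inhibition above about 55% (limit read from the data); inactive means the rest.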

test: blockers of Gli reporter signaling – luciferase luminescence, Sufu-KO-LIGHT cells, uHTS, primary screen (AID 588413); settings: Sufu-KO-LIGHT fibroblasts, at 5 µM, hits give high values;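 further: 0% = DMSO-treated cells and 100% = wells with medium but no cells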

| Structure (SMILES) | inhibition |
| --- | --- |
| CCCCNC(=O)C1CCC(CNS(=O)(=O)c2ccc(NC(C)=O)cc2)CC1 (stereo not drawn) | -6.13% |
| CC/C(O)=C1\C(=O)CC(C)(C)CC1=NCCc1nc2ccccc2[nH]1 | 25.2% |
| CC(=O)c1ccc(NC(=O)Cn2c(=O)oc3ccccc32)cc1 | 11.6% |
| O=C(O)CCCn1c(=O)c2cccn2c2ccc(F)cc21 | 4.96% |
| Cc1cccc(S(=O)(=O)N2CN(CC3CCCO3)c3nc4ccccc4nc32)c1 (stereo not drawn) | 31.4% |
| COC(=O)c1cc(=O)n(-c2c(Cl)cc(C(F)(F)F)cc2Cl)[nH]1 | 5.78% |
| Oc1c(CN2CCCC2)cc(COCc2ccccc2)c2cccnc12 | 77.7% (active) |
| CCCCNc1nc2c(c(=O)[nH]c(=O)n2C)n1CCOc1ccccc1 | -15.8% |
| Cc1cc(N2C(=O)C(=O)/C(=C(/O)c3ccccc3)C2c2cccc(Br)c2)no1 (stereo not drawn) | 7.53% |
| O=c1ccn(Cc2ccccc2Cl)cc1 | 17% |
| CC(C)c1ccc(Cc2nnc(NCCCO)[nH]c2=O)cc1 | -3.48% |
| CC(=O)N1c2ccc(S(=O)(=O)N3CCCC(C(=O)Nc4cccc(Cl)c4)C3)cc2CC1C (stereo not drawn) | -0.91% |
| C=CC[C@H](CC(=O)OC(C)(C)C)C(=O)OC[C@H]1CCCN1C(=O)[C@H](CC=C)CC(=O)N(CCO)Cc1ccccc1 | 7.8% |
| CSc1nsc(SC)c1NC(=O)OC1CCCCC1 | 3.57% |
| CC(=O)c1cccc(CN2CCC(CO)(Cc3ccccc3)CC2)c1 | 30.4% |
| CCc1ccc(C2C(C#N)=C(N)N(N3CCOCC3)C3=C2C(=O)CC(C)(C)C3)s1 (stereo not drawn) | 96.7% (active) |
| Cn1c(=O)c2c(nc(NCc3ccccc3)n2CC(N)=O)n(C)c1=O | 0.59% |
| O=c1c2ccccc2ncn1/N=C/c1ccccc1 | 20.9% |
| CCN(CC(=O)Nc1ccc(OC)cc1)C(=O)CSCc1ccc(C)cc1 | -9.04% |
| COc1cc(C(=O)N2CCN(C3CCC(C)CC3)CC2)cc(OC)c1OC (stereo not drawn) | 5.83% |

| Structure (SMILES) | inhibition |
| --- | --- |
| Oc1c(CN2CCN(c3ccc(F)cc3)CC2)cc(Cl)c2cccnc12 | 92.7% (active) |
| CC(C)Oc1ccc(CN2CCC(n3nccc3NC(=O)c3cccnc3)CC2)cc1 | 61.3% (active) |
| CC1=C(C(=O)NC2CC(C)(C)Cc3c2cnn3-c2ccc(C)cc2)OCCO1 (stereo not drawn) | 13.4% |
| O=C(CSc1cccc2cccnc12)N/N=C/c1cccnc1 | 71% (active) |
| CC(=NCc1ccco1)c1c(C(F)(F)F)[nH]n(-c2nc3ccccc3s2)c1=O | -17.2% |
| CNC(=S)N1CCN(c2ccccn2)CC1 | 2.59% |
| CCOc1ccc(/C=N/NC(=O)CSc2ccccn2)cc1O | 4.66% |
| Cc1ccccc1N1CCN(CC(=O)NCc2ccc(Cl)cc2)CC1 | 6.04% |
| O=S(=O)(Nc1cc(S(=O)(=O)N2CCOCC2)ccc1N1CCCC1)c1cccs1 | 5.7% |
| COc1ccc(OC)c(/C=N/NC(=O)CSc2nnc(C)n2-c2ccccc2)c1 | -2.67% |
| O=C1/C(=C/c2ccc(F)cc2)SC(=S)N1NS(=O)(=O)c1ccccc1 | 59.1% (active) |
| CC(C)(C)OC(=O)N(Cc1ccccc1)Cc1ccc(OCc2cccc(NC(=O)c3ccccc3)c2)cc1 | 1.99% |
| O=C(OCC(=O)N1CCc2ccccc21)C1CCCN1S(=O)(=O)c1ccc(Cl)cc1 (stereo not drawn) | -11.8% |
| c1ccc2c(c1)CSc1sccc1C2=C1CCNCC1 | 28.4% |
| Cc1nn(C(C)C(=O)NCCC2=CCCCC2)c(=O)c2nn(-c3ccccc3)c(C)c12 (stereo not drawn) | 3.02% |
| CC(=O)c1ccc(S(=O)(=O)NCCC(=O)N2CCN(c3ccccn3)CC2)cc1 | -5.24% |
| COc1ccc(NC(=O)NNC(=O)COc2cc(C)c(Cl)c(C)c2)c(OC)c1 | -3.14% |
| CC1(C)CC(=O)C=C(N2CCOCC2)C1 | -5.06% |
| CCOc1ccc(S(=O)(=O)NCc2ccc3c(c2)OCO3)cc1C | -7.28% |
| Cc1ccc(-c2nc3c(cnn3-c3ccccc3)c(=O)o2)cc1 | 56.1% (active) |

| Structure (SMILES) | inhibition |
| --- | --- |
| O=C(CCS(=O)(=O)c1cccc2nonc12)NCCc1ccccc1Cl | 4.43% |
| O=C(NCCC1CCCCN1S(=O)(=O)c1cccs1)C(=O)Nc1ccc(F)cc1F (stereo not drawn) | 15.3% |
| O=C(Nc1nc2ccc([N+](=O)[O-])cc2s1)c1ccc(S(=O)(=O)N2CCCc3ccccc32)cc1 | 77.6% (active) |
| Cn1c(CCN2CCCC2)nc2cc(NS(=O)(=O)c3ccccc3)ccc21 | 12.8% |
| CCC1CCCCN1CCCNC(=O)Cn1nc(-c2ccccc2)ccc1=O (stereo not drawn) | 57% (active) |
| CN1C2CCC1CC(NC(=O)c1ccc([N+](=O)[O-])cc1)C2 (stereo not drawn) | -0.59% |
| CC(=O)c1cc(-c2ccccc2)n(CCC(=O)NC2CCCCCC2)c1C | 1.89% |
| COc1ccccc1N(CC(=O)Nc1ccccc1C(=O)N1CCCC1)S(C)(=O)=O | -5.37% |
| COc1ccc(-c2cn3ccc(C)cc3n2)cc1 | -72% |
| N#Cc1ccc(CN2CCN(CC(=O)Nc3ccccc3C(=O)NC3CC3)CC2)cc1 | -0.74% |
| CCN(CC(=O)Nc1c(F)cccc1F)C(=O)c1ccc(Sc2nncn2C)c([N+](=O)[O-])c1 | 31.3% |
| CCN1/C(=C/c2ccc3ccc(C)cc3[n+]2CC)Sc2ccccc21 | 79.4% (active) |
| Cc1ccc(OCCNC(=O)CN2C(=O)NC3(CCCC3)C2=O)cc1 | -5.27% |
| CC(=O)c1ccc(S(=O)(=O)NC2CC(=O)N(c3ccc4c(c3)OCCO4)C2)cc1 (stereo not drawn) | -3.34% |
| CC(=O)OC(C)C[N+](C)(C)C (stereo not drawn) | 15.8% |
| CCOC(=O)CNC(=O)N1c2ccccc2Sc2ccccc21 | 2.43% |
| CCCC1=Nc2cc(C(=O)NCCN3CCCC3)ccc2Sc2ccccc21 | 18.7% |
| COc1ccc2nc(SCC(=O)Nc3c(C)cc(C)cc3C)[nH]c2c1 | 82.7% (active) |
